Here are results for 17 compounds from PubChem BioAssay (NCATS).

The nature of assay [1]: Quantitative High-Throughput drug screen in 47 multiple myeloma cell lines against the NCATS MIPE library collection: KMS34_JCRB cell viability assay (AID 1918985). Note: nearly all actives have a fitted effect of over 40% in size. A digest of the protocol: (§1)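 ATP-based CellTiter-Glo luminescence after 48 h drug exposure (37 °C, 5% CO2) of 500 myeloma cells per well. DMSO-only wells set 100% viability, media-only wells 0%; MIPE 4.0 library added by pin tool.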

A short description of assay [2]: Quantitative High-Throughput drug screen in 47 multiple myeloma cell lines against the NCATS MIPE library collection: OPM1_PLB cell viability assay (AID 1918989). Note: nearly all actives have a fitted effect of over 40% in size. A digest of the protocol:
as §1

A short description of assay [3]: Quantitative High-Throughput drug screen in 47 multiple myeloma cell lines against the NCATS MIPE library collection: XG6_PLB cell viability assay (AID 1919865). Note: nearly all actives have a fitted effect of over 40% in size. A digest of the protocol:
as §1

Assay [4] can be described thus: Quantitative High-Throughput drug screen in 47 multiple myeloma cell lines against the NCATS MIPE library collection: XG1_PLB cell viability assay (AID 1919866). Note: nearly all actives have a fitted effect of over 35% in size. A digest of the protocol: as §1
Assay [5] in a line: Quantitative High-Throughput drug screen in 47 multiple myeloma cell lines against the NCATS MIPE library collection: UTMC2_PLB cell viability assay (AID 1919868). Note: nearly all actives have a fitted effect of over 55% in size. The conditions noted are these: CellTiter-Glo ATP luminescence, 48 h; viability (% of DMSO control): at 45.8 µM (top of the series). A digest of the protocol:
as §1

The nature of assay [6]: Quantitative High-Throughput drug screen in 47 multiple myeloma cell lines against the NCATS MIPE library collection: PE2_PLB cell viability assay (AID 1919869). Note: nearly all actives have a fitted effect of over 35% in size. A digest of the protocol:
as §1

Assay [7] in a line: Quantitative High-Throughput drug screen in 47 multiple myeloma cell lines against the NCATS MIPE library collection: PCM6_Riken cell viability assay (AID 1919870). Note: nearly all actives have a fitted effect of over 30% in size. A digest of the protocol:
as §1

Assay [8] is described as follows: Quantitative High-Throughput drug screen in 47 multiple myeloma cell lines against the NCATS MIPE library collection: RPMI8226_ATCC cell viability assay (AID 1919871). Note: nearly all actives have a fitted effect of over 30% in size. A digest of the protocol:
as §1

The nature of assay [9]: Quantitative High-Throughput drug screen in 47 multiple myeloma cell lines against the NCATS MIPE library collection: OPM2_DSMZ cell viability assay (AID 1919872). Note: nearly all actives have a fitted effect of over 30% in size. A digest of the protocol:
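Relative luminescence from CellTiter-Glo served as the viability signal, referenced to DMSO-treated (100%) and cell-free medium (0%) controls. Treatment lasted 48 hours at 37C with 500 cells per well.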

Assay [10] is described as follows: Quantitative High-Throughput drug screen in 47 multiple myeloma cell lines against the NCATS MIPE library collection: OCIMY7_PLB cell viability assay (AID 1918987). Note: nearly all actives have a fitted effect of over 65% in size. The conditions noted are these: OCI-MY7 myeloma viability, CellTiter-Glo ATP, 48 h; viability (% of DMSO): at 45.8 µM (top of the series). A digest of the protocol: as §1
In general terms: ATP-based viability assays read luminescence as a measure of living cells.

Assay [11] is described as follows: Quantitative High-Throughput drug screen in 47 multiple myeloma cell lines against the NCATS MIPE library collection: OCIMY5_PLB cell viability assay (AID 1918988). Note: nearly all actives have a fitted effect of over 65% in size. A digest of the protocol: as §1
The nature of assay [12]: Quantitative High-Throughput drug screen in 47 multiple myeloma cell lines against the NCATS MIPE library collection: VP6_DJ cell viability assay (AID 1919867). Note: nearly all actives have a fitted effect of over 40% in size. A digest of the protocol:
as §1

Assay [13] can be described thus: Quantitative High-Throughput drug screen in 47 multiple myeloma cell lines against the NCATS MIPE library collection: KMS11_JCRBsus cell viability assay (AID 1919873). Note: nearly all actives have a fitted effect of over 50% in size. A digest of the protocol:
as §1

Assay [14] in a line: Quantitative High-Throughput drug screen in 47 multiple myeloma cell lines against the NCATS MIPE library collection: L363_DSMZ cell viability assay (AID 1918984). Note: nearly all actives have a fitted effect of over 40% in size. The conditions noted are these: L363 myeloma viability, CellTiter-Glo ATP luminescence, 48 h; viability (% of control): at 45.8 µM (top of the series). A digest of the protocol: as §1
Assay [15] can be described thus: Quantitative High-Throughput drug screen in 47 multiple myeloma cell lines against the NCATS MIPE library collection: U266_ATCC cell viability assay (AID 1919864). Note: nearly all actives have a fitted effect of over 35% in size. A digest of the protocol:
as §1

Assay [16] can be described thus: Quantitative High-Throughput drug screen in 47 multiple myeloma cell lines against the NCATS MIPE library collection: KMS28BM_JCRB cell viability assay (AID 1919874). Note: nearly all actives have a fitted effect of over 35% in size. A digest of the protocol: as §1
A short description of assay [17]: Quantitative High-Throughput drug screen in 47 multiple myeloma cell lines against the NCATS MIPE library collection: SKMM1_PLB cell viability assay (AID 1919863). Note: nearly all actives have a fitted effect of over 35% in size. The conditions noted are these: SKMM1 myeloma viability, CellTiter-Glo ATP, 48 h; viability: hits give low values. A digest of the protocol:
as §1

Inconclusive results are not listed. A number with no mark means an inactive call. Activity calls are given as the source filed them. Calls come from the whole dose curve; as a rule, active = well fitted cell-killing curve with a large enough effect; inconclusive = small, poorly fitted or top-dose-only effect, or effect the other way; inactive = no such curve, though single readings can be large or run the other way.
Potency is the fitted concentration of half-maximal effect.

`CC[C@H]1OC(=O)[C@H](C)[C@@H](O[C@H]2C[C@@](C)(OC)[C@@H](O)[C@H](C)O2)[C@H](C)[C@@H](O[C@@H]2O[C@H](C)C[C@H](N(C)C)[C@H]2O)[C@](C)(O)C[C@H](C)C(=NOCOCCOC)[C@H](C)[C@@H](O)[C@]1(C)O`: the Potency result in assay [1], in assay [2], in assay [3], in [4], in [5] and in assay [6] was “inactive” in each case. Besides, the Potency result in [7] and in assay [9] was “inactive” each time. Besides, the Potency in assay [8] was 4.69 µM (active).
Take `COc1cc2c(cc1Cc1cccc(Cl)c1F)c(=O)c(C(=O)O)cn2[C@H](CO)C(C)C`: the Potency in assay [1] is 20.9 µM (active); in assay [10], 18.7 µM (active); in assay [11], 7.43 µM (active); in assay [3], 18.7 µM (active); in [4], 18.7 µM (active); in assay [12], 10.5 µM (active). Besides, the Potency in assay [6] is 23.5 µM (active); in [7], 16.6 µM (active); in [8], 14.8 µM (active); in assay [13] it was 2.96 µM (active).
Take `FC(F)(F)c1ccc(C=Cc2nc(COc3ccc(CCCCn4ccnn4)cc3)co2)cc1`: the Potency is 0.001 µM (active) in [14]; 0.132 µM (active) in [10]; 0.0166 µM (active) in assay [11]; 0.0833 µM (active) in assay [5]; 0.0118 µM (active) in assay [7]; 0.0235 µM (active) in [13].
Regarding `O=C1NC(=O)C(=Cc2ccc(-c3ccc(F)cc3O)o2)S1`, the Potency in assay [14] is 0.833 µM (active); in [10], 3.72 µM (active); in [2], 14.8 µM (active); in [3], 2.35 µM (active); in [12], 2.96 µM (active); in [6] it was 7.43 µM (active). In addition, the Potency entry in assay [15], in assay [9] and in [16] was “inactive” in each case.
Consider `Nc1nc(Cl)nc2c1ncn2[C@@H]1O[C@H](CO)[C@@H](O)[C@H]1F`, for which the Potency is 0.0526 µM (active) in assay [14]; 0.0743 µM (active) in assay [11]; 1.48 µM (active) in assay [2]; 1.48 µM (active) in assay [15]; 0.0235 µM (active) in assay [3]; 0.187 µM (active) in assay [12]. For the same compound, the Potency in assay [5] is 0.332 µM (active); in assay [6], 0.418 µM (active).
Regarding `C[C@@]1(C(=O)Nc2ccc(F)nc2)CCCN1c1nc(Nc2cc(C3CC3)[nH]n2)c2cccn2n1`, the Potency was 0.0743 µM (active) in [10]; 0.118 µM (active) in [11]; 1.66 µM (active) in [2]; 1.48 µM (active) in assay [17]; 0.0332 µM (active) in assay [3]; 0.0372 µM (active) in assay [12]. Further, the Potency in assay [5] was 0.0118 µM (active); in [6] it was 11.8 µM (active); in assay [9], 7.43 µM (active); in [13], 0.0296 µM (active).
As to `COc1cc([C@@H]2c3cc4c(cc3[C@@H](O[C@@H]3O[C@@H]5CO[C@@H](C)O[C@@H]5[C@H](O)[C@@H]3O)[C@H]3COC(=O)[C@H]23)OCO4)cc(OC)c1O`, the Potency in assay [1] was 4.18 µM (active); in assay [11], 14.8 µM (active); in assay [2], 14.8 µM (active); in [5], 0.418 µM (active); in assay [6] it was 1.18 µM (active).
`CCC(=C(c1ccc(O)cc1)c1ccc(OCCNC)cc1)c1ccccc1`: the Potency in assay [1] is 26.4 µM (active); in assay [10], 16.6 µM (active); in assay [11], 18.7 µM (active); in assay [2] it was 18.7 µM (active); in [17], 20.9 µM (active); in assay [15], 29.6 µM (active). Moreover, the Potency in assay [3] was 6.62 µM (active); in assay [4], 11.8 µM (active); in assay [12], 13.2 µM (active); in assay [5], 9.35 µM (active); in assay [7], 23.5 µM (active); in assay [8], 26.4 µM (active). Moreover, the Potency in assay [13] was 8.33 µM (active).
On to `CCCCC(C)(C)[C@H](O)C=C[C@H]1[C@H](O)CC(=O)[C@H]1CC=CCCCC(=O)O`, for which the Potency in assay [2] is 18.7 µM (active); in [15], 13.2 µM (active); in [3], 23.5 µM (active); in [7], 26.4 µM (active); in assay [8], 8.33 µM (active). Besides, the Potency result in assay [16] is “inactive”.
For the compound `CCc1cccc(CC)c1NC(=O)N1Cc2[nH]nc(NC(=O)c3ccc(N4CCN(C)CC4)cc3)c2C1`, the Potency in [10] was 10.5 µM (active); in assay [11], 1.66 µM (active); in assay [2], 0.833 µM (active); in assay [17], 2.64 µM (active); in [3], 8.33 µM (active); in assay [12], 5.9 µM (active). Further, the Potency in assay [5] is 0.743 µM (active); in [6] it was 20.9 µM (active); in assay [13], 1.05 µM (active); in assay [16], 1.18 µM (active).
On to `Cc1cccc2c1CC[C@H](CN1CCC(c3c(Cl)cccc3Cl)CC1)C[C@@H]2O`, for which the Potency was 2.64 µM (active) in assay [11]; 18.7 µM (active) in [2]; 20.9 µM (active) in assay [3]; 20.9 µM (active) in assay [4]; 14.8 µM (active) in assay [12]; 20.9 µM (active) in [6]. Besides, the Potency is 18.7 µM (active) in assay [7], 16.6 µM (active) in [8], 14.8 µM (active) in assay [13] and 14.8 µM (active) in assay [16].
`C=C1[C@H](n2cnc3c(=O)[nH]c(N)nc32)C[C@H](O)[C@H]1CO`: the Potency in assay [10] is 1.18 µM (active); in assay [2], 2.35 µM (active); in assay [15], 14.8 µM (active); in assay [4], 1.18 µM (active); in assay [12] it was 4.69 µM (active). The Potency result in assay [3], in assay [6], in [8] and in assay [9] was “inactive” throughout.
Turning to `c1ccc(-c2oc3ncnc(NC[C@@H]4CCCO4)c3c2-c2ccccc2)cc1`, the Potency in assay [11] was 14.8 µM (active); in [2], 13.2 µM (active); in assay [15], 16.6 µM (active); in assay [3] it was 10.5 µM (active); in [6], 16.6 µM (active); in assay [8], 23.5 µM (active). The Potency in [13] was 16.6 µM (active).
On to `COc1cc2ncn(-c3cc(OCc4ccccc4S(C)(=O)=O)c(C#N)s3)c2cc1OC`, for which the Potency entry in [2], in assay [7], in assay [8] and in assay [9] was “inactive” each time. Moreover, in assay [6], the Potency was 1.05 µM (active).
As to `COc1cc2nccc(Oc3ccc(NC(=O)Nc4cc(C)on4)c(Cl)c3)c2cc1OC`, the Potency in assay [11] was 16.6 µM (active); in assay [2], 20.9 µM (active); in [15], 20.9 µM (active); in assay [3] it was 0.118 µM (active); in [4], 1.66 µM (active); in assay [8] it was 23.5 µM (active). Further, the Potency in assay [13] was 20.9 µM (active).
For the compound `CCOc1ccccc1N=Nc1c(C)[nH]n(-c2nc(-c3ccccc3)cs2)c1=O`, the Potency in [11] is 1.18 µM (active); in assay [17], 2.96 µM (active); in assay [15] it was 8.33 µM (active); in [8] it was 2.35 µM (active). Besides, the Potency result in assay [2], in [6] and in [9] was “inactive” each time.
As to `COc1cc(Nc2nc3ccccc3nc2NS(=O)(=O)c2ccc(NC(=O)c3ccc(C)c(OC)c3)cc2)cc(OC)c1`, the Potency in [11] was 4.69 µM (active); in assay [17] it was 10.5 µM (active); in assay [3] it was 13.2 µM (active); in assay [4], 13.2 µM (active); in [12], 5.9 µM (active); in [7], 2.35 µM (active). Besides, in assay [16], the Potency result was “inactive”.
